From the supplement of paper PMC10849652
Of roughly 8,800 targets only a part is listed; those with a hit were picked by preference. About 0.5% of all pairs of compound and target were hits. Unmarked numbers belong to inactive results.

What was measured:
Assay in all cases: log2 fold change, soluble protein after heating vs DMSO (PISA); higher = thermal stabilisation; K562 lysate, 10 uM; active = over 0.2 and 3.5 SD of the protein, either way, in both replicates (recomputed)
[1] = compound: C1=CC=C(C=C1)[C@H](COC2=CC3=C(C=C2)NC(=O)N3)NC(=O)C4=CC=CN(C4=O)CC5=CC(=C(C=C5)F)F
In short: (§1)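 Quantification was by TMTpro 16plex LC-MS/MS with equalised channel sums, applied to the supernatant after 21,000xg for 90 min. Samples were crude K562 extract at 1 mg/mL protein in PBS pH 7.4 with 1 mM MgCl2, treated with 10 μM compound for 30 min, heated for 3 min across 48°C-58°C, pooled and brought to 0.5% NP-40 at 4°C. Values are log-two fold changes in thermal stability relative to solvent controls, from duplicates.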

[2] = compound: CC1=C(SC2=C1C(=N[C@H](C3=NN=C(N32)C)CC(=O)N)C4=CC=C(C=C4)Cl)C
In short: as §1

[3] = compound: CC1=C2C(=CC=C1)N=C(N(C2=O)C3=CC=CC=C3C)CN4C=NC5=C(N=CN=C54)N
In short: as §1

[4] = compound: Cc1sc2c(c1C)C(c1ccc(Cl)cc1)=N[C@@H](CC(=O)OC(C)(C)C)c1nnc(C)n1-2
In short: as §1

[5] = compound: c1ccc([C@@H]2C[C@H]2NC2CCNCC2)cc1
In short: as §1

UniProt Q14934, sequence (Q14934 whole entry, looked up): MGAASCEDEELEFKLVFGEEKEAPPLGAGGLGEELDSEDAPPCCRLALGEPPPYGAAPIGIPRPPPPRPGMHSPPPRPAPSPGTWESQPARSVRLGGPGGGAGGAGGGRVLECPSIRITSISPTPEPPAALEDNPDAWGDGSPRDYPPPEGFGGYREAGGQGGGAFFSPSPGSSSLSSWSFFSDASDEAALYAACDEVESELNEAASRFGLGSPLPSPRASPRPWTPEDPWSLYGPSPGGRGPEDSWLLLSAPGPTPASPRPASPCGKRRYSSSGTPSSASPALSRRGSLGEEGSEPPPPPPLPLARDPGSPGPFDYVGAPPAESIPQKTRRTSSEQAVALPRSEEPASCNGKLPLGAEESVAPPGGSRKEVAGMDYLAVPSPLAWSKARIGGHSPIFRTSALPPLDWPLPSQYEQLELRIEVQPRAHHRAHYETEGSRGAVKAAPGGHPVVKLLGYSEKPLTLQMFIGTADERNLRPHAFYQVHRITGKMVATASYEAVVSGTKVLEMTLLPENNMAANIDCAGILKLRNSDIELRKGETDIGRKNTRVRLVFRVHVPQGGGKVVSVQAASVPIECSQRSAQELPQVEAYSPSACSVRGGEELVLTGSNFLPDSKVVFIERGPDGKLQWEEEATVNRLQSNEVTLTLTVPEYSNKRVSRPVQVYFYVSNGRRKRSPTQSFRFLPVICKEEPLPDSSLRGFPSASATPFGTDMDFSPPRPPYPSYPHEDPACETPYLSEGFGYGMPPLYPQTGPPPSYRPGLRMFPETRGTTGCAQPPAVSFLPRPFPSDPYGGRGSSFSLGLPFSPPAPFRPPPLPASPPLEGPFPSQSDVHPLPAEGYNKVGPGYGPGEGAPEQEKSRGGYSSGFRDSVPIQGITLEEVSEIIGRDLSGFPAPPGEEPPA
UniProt Q9Y5A7, sequence (Q9Y5A7 whole entry, looked up): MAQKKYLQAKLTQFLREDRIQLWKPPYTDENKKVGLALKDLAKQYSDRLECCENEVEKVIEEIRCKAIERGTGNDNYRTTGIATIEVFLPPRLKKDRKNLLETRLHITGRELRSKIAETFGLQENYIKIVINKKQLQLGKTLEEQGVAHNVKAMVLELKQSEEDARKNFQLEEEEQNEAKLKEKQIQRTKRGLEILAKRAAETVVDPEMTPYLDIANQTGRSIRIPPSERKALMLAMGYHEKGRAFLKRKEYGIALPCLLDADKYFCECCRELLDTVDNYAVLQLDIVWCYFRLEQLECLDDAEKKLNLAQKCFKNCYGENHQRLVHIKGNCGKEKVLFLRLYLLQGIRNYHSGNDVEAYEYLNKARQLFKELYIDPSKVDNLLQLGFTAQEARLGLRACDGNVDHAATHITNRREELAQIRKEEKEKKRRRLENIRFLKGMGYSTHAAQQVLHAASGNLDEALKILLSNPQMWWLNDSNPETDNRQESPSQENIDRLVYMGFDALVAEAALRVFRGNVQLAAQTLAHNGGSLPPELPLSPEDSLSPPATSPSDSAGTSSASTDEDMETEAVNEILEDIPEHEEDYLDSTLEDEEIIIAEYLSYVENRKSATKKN
UniProt Q9UFN0, sequence (Q9UFN0 whole entry, looked up): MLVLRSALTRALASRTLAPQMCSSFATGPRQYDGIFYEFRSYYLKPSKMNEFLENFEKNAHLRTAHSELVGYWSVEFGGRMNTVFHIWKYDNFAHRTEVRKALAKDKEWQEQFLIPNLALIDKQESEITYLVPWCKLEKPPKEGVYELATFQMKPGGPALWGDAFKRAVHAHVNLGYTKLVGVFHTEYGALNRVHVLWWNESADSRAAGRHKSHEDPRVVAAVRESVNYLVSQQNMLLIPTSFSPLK
UniProt Q08J23, sequence (Q08J23 whole entry, looked up): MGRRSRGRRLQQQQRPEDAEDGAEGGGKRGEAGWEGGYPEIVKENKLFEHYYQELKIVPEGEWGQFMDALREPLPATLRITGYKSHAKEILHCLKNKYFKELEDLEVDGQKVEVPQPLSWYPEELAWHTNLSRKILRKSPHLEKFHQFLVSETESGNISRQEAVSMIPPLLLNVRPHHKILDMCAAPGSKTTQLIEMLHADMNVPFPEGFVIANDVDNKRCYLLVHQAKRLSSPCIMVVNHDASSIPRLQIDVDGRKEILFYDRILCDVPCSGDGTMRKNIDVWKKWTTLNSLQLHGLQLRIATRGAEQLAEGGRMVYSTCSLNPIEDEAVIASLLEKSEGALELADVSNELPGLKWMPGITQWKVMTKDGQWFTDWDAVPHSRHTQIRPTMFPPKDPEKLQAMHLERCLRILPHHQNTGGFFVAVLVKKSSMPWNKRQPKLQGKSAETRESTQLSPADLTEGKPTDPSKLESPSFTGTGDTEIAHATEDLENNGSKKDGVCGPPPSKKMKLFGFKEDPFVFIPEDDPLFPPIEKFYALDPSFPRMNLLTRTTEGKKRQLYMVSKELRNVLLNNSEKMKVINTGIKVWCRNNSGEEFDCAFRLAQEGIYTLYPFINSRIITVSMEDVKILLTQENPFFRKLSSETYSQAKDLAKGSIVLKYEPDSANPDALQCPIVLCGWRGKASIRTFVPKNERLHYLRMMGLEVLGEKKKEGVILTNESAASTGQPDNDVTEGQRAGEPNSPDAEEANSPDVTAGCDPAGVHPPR
UniProt Q15102, sequence (Q15102 whole entry, looked up): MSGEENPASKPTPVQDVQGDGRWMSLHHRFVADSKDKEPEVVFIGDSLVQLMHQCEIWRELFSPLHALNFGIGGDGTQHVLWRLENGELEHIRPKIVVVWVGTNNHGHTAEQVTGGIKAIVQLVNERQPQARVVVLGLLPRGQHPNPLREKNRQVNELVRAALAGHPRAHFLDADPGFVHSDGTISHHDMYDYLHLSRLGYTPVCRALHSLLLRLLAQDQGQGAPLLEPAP
UniProt Q8TE04, sequence (Q8TE04 whole entry, looked up): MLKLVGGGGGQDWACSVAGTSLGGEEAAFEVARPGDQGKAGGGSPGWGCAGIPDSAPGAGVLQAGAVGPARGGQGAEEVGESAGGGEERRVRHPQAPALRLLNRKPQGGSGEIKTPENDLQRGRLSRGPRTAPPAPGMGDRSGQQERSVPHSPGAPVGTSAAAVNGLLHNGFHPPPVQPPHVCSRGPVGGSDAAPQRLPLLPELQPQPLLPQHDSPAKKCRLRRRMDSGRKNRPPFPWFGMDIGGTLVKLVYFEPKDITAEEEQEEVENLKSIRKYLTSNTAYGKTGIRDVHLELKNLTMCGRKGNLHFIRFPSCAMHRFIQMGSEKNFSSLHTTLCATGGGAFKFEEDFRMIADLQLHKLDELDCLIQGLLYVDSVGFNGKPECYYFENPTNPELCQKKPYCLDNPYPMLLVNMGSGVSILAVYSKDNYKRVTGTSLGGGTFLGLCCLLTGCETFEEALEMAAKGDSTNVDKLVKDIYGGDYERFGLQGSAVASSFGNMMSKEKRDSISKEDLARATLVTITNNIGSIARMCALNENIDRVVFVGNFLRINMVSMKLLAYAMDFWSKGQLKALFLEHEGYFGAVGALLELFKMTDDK
UniProt Q8TDX7, sequence (Q8TDX7 whole entry, looked up): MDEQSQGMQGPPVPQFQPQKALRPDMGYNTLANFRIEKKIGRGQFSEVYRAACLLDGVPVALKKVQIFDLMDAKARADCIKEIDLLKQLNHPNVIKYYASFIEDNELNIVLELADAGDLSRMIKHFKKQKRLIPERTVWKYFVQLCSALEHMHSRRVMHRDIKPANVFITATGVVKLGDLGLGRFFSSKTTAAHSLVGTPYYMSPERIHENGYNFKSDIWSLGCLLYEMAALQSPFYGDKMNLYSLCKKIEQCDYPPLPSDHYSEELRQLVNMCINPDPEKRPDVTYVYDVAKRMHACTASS
UniProt Q6N069, sequence (Q6N069 whole entry, looked up): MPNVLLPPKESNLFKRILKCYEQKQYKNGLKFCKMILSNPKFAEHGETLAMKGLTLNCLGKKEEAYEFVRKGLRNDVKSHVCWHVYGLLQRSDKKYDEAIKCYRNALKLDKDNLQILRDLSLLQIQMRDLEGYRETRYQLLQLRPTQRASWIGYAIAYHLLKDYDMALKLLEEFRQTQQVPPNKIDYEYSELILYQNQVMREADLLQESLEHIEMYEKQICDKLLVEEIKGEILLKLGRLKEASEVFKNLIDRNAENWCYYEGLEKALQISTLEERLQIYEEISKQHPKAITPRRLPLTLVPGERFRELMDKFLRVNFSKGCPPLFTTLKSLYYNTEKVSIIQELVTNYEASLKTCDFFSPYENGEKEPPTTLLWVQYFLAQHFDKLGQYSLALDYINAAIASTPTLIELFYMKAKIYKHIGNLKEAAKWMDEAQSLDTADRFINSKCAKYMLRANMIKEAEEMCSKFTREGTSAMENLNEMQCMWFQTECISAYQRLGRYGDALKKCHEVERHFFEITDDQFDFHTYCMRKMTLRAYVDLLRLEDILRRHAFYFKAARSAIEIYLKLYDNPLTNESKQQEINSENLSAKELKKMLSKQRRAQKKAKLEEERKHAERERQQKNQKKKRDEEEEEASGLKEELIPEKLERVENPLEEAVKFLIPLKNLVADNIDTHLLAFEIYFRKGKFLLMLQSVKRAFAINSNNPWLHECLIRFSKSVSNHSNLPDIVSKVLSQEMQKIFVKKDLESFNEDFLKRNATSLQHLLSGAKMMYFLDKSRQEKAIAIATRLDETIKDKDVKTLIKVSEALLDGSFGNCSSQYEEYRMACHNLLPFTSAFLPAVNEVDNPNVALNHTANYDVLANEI
UniProt Q9NPF4, sequence (Q9NPF4 whole entry, looked up): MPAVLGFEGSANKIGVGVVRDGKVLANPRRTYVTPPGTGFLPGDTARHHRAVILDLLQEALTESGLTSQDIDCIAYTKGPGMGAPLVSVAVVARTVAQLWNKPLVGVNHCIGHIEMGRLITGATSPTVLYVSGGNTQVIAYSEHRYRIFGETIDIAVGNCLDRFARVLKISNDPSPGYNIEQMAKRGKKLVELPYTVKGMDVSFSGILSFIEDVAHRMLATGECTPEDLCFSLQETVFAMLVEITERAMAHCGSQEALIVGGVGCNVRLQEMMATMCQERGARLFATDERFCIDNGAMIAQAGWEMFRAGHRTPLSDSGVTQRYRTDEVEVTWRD

| Target | log2 fold change [1] | log2 fold change [2] | log2 fold change [3] | log2 fold change [4] | log2 fold change [5] |
| --- | --- | --- | --- | --- | --- |
| NAP1L5 (UniProt Q96NT1) | 0.082 | -0.023 | -0.028 | -0.082 | 0.304 |
| NMRAL1 (UniProt Q9HBL8) | -0.09 | 0.049 | 0.009 | -0.071 | -0.027 |
| PAFAH1B3 (UniProt Q15102) | 0 | 0.042 | 0.045 | 0.047 | 0.014 |
| NBN (UniProt O60934) | 0.074 | 0.046 | 0.003 | -0.011 | 0.059 |
| PANK1 (UniProt Q8TE04) | -0.071 | -0.056 | 0.178 | -0.077 | 0.076 |
| NIPSNAP3A (UniProt Q9UFN0) | 0.083 | -0.037 | -0.013 | -0.036 | 0.322 (active) |
| NTPCR (UniProt Q9BSD7) | -0.015 | 0.067 | -0.015 | 0.034 | 0.029 |
| NIPBL (UniProt Q6KC79) | 0.003 | -0.055 | -0.001 | -0.014 | -0.01 |
| NCOR2 (UniProt C9J0Q5) | 0.045 | 0.033 | -0.031 | 0.048 | -0.006 |
| NLRP2 (UniProt Q9NX02) | -0.01 | -0.027 | -0.015 | 0.03 | 0.093 |
| MRPL58 (UniProt Q14197) | 0.011 | 0.029 | 0.075 | -0.002 | 0.081 |
| MYH6 (UniProt P13533) | -0.552 | 0.239 |  |  |  |
| NOSIP (UniProt Q9Y314) | 0.018 | -0.005 | -0.018 | 0.019 | 0.012 |
| NUMB (UniProt P49757) | 0.001 | 0.034 | 0.009 | 0.004 | -0.032 |
| NEK7 (UniProt Q8TDX7) | 0.03 | -0.032 | -0.004 | -0.076 | 0.026 |
| N6AMT1 (UniProt Q9Y5N5) | -0.046 | -0.086 | -0.046 | -0.011 | 0.052 |
| NFAT5 isoform 4 (UniProt O94916) | -0.208 | 0.11 |  |  |  |
| PAN2 isoform 2 (UniProt Q504Q3) | -0.108 | 0.086 | -0.004 | -0.044 | 0.007 |
| MTA1 (UniProt Q13330) | 0.005 | -0.01 | 0.01 | 0.055 | 0.012 |
| NUP93 (UniProt Q8N1F7) | -0.054 | -0.017 | -0.006 | 0.007 | 0.031 |
| NEXN (UniProt Q0ZGT2) | -0.31 | 0.335 | 0.271 | -0.083 | -0.22 |
| MTA2 (UniProt O94776) | 0 | 0.015 | -0.004 | 0.015 | 0.031 |
| OCRL (UniProt Q01968) | 0.018 | 0.056 | 0.003 | 0.013 | -0.017 |
| NAA16 (UniProt Q6N069) | 0.027 | 0.01 | 0.168 | 0.065 |  |
| NUB1 (UniProt Q9Y5A7) | -0.011 | 0.029 | 0.025 | 0.013 | 0.039 |
| ORC5 (UniProt O43913) | -0.037 | -0.022 | 0.029 | 0.003 | 0.021 |
| MTA3 (UniProt Q9BTC8) | -0.006 | -0.047 | 0.002 | 0.014 | -0.001 |

| Target | log2 fold change [1] | log2 fold change [2] | log2 fold change [3] | log2 fold change [4] | log2 fold change [5] |
| --- | --- | --- | --- | --- | --- |
| MTHFD1, A0A384N5Y3 | -0.003 | -0.002 | 0.015 | 0.018 | 0.071 |
| PARG (UniProt Q86W56) | -0.011 | -0.006 | -0.005 | -0.004 | 0.091 |
| NELFCD (UniProt Q8IXH7) | -0.035 | 0.023 | 0.018 | 0.003 | 0.025 |
| OARD1 (UniProt Q9Y530) | -0.005 | -0.014 | 0.035 | 0.044 | -0.005 |
| NSUN2 (UniProt Q08J23) | -0.016 | 0.011 | -0.009 | 0.021 | 0.019 |
| PANK2 (UniProt Q9BZ23) | 0.024 | 0.081 | -0.021 | 0.019 | -0.077 |
| NNMT (UniProt P40261) | 0.003 | 0.05 | 0.027 | -0.011 | -0.027 |
| MYO9A isoform 4 (UniProt B2RTY4) | -0.124 | -0.047 | 0.094 | -0.027 | -0.02 |
| NUP98 (UniProt P52948) | -0.018 | -0.03 | 0.037 | 0.052 | -0.003 |
| MTOR (UniProt P42345) | -0.022 | 0.004 | 0.013 | 0.014 | 0.029 |
| NFATC4 isoform 2 (UniProt Q14934) | -0.077 | 0.015 | 0 | -0.112 | -0.197 |
| NGLY1 (UniProt Q96IV0) | -0.011 | 0.002 | 0.016 | -0.018 | -0.07 |
| OSGEP (UniProt Q9NPF4) | -0.007 | 0.031 | 0.036 | 0.063 | 0.011 |
| MSH3 (UniProt P20585) | 0.018 | 0.014 | 0.039 | -0.008 | 0.04 |
| NUDT5 (UniProt Q9UKK9) | 0.053 | -0.126 | -0.012 | -0.097 | -0.158 |
| NAA35 (UniProt Q5VZE5) | 0.004 | 0.066 | -0.023 | -0.002 | 0.086 |
| MYD88 isoform 6 (UniProt Q99836) | 0.019 | -0.021 | 0.026 | -0.008 | 0.013 |
| MRPS31 (UniProt Q92665) | -0.019 | -0.048 | 0.046 | 0.014 | 0.014 |
| NUP210 (UniProt Q8TEM1) | -0.101 | 0.07 | 0.016 | 0.04 | 0.028 |
| NEBL (UniProt O76041) | -0.074 | 0.011 | 0.047 | 0.043 | 0.014 |
| NFATC1 (UniProt O95644) | -0.006 | 0.047 | -0.017 | 0.003 | -0.127 |
| MTCH2 (UniProt Q9Y6C9) | 0.013 | 0.001 | -0.006 | -0.014 | -0.083 |
| OTUD7B (UniProt Q6GQQ9) | -0.004 | 0 | -0.001 | -0.02 | 0.035 |
| PAK1 (UniProt Q13153) | 0.029 | -0.009 | -0.011 | 0.015 | -0.126 |
| MRPL51 (UniProt Q4U2R6) | -0.001 | -0.053 | 0.043 | 0.066 | -0.109 |
| NCAPH (UniProt Q15003) | -0.025 | 0.015 | 0.021 | -0.023 | 0.024 |
| MRPL53 (UniProt Q96EL3) | -0.056 | -0.102 | 0.079 | -0.026 | -0.093 |
